# Measured values as given in PubChem BioAssay AID1851 (National Center for Advancing Translational Sciences (NCATS), 2009).
# In all, about 16,000 compounds went through this assay and about 5,100 (32%) were called active. Another 25% or so got no clear call; they are omitted. Calls follow the shape of the dose curve; as a rule, active = well fitted curve in the direction sought with a large enough effect; inconclusive = small, poorly fitted or top-dose-only effect, or effect the other way; inactive = no such curve, though single readings can be large or run the other way. The list shows a part of the results.
# Target: Cytochrome P450 3A4 (Homo sapiens) (UniProt P08684)
# Experiment: Cytochrome panel assay with activity outcomes
# Conditions: recombinant CYP, pro-luciferin dealkylation, luminescence, p450-cyp3a4; series mostly up to 57.1 µM; activity, negative = inhibition: at the top concentration
# % is scaled to controls: 0 for no effect and ±100 for the full control effect.
# Sequence of Cytochrome P450 3A4 (Homo sapiens) (P08684 whole entry, looked up): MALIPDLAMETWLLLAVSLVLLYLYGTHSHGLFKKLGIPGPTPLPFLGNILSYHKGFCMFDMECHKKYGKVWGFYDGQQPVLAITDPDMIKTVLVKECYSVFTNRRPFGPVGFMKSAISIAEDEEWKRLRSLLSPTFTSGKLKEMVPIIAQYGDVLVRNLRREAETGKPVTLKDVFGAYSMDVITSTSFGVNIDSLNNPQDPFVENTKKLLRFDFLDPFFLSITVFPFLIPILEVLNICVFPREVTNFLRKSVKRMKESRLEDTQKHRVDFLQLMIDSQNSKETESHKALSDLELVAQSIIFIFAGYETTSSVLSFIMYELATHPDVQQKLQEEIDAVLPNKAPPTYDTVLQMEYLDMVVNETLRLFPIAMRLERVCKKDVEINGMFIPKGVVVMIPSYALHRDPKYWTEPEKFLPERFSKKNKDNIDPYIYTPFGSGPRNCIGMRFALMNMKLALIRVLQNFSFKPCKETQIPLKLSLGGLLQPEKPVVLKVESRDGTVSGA
SMILES,AC50,"activity, negative = inhibition"
COCCNC(=S)N1C2CCC1CC(NC(=O)NC13CC4CC(CC(C4)C1)C3)C2 (stereo not given),3.16 µM (active),–
C[C@]1(C(=O)O)[C@@H]2CC[C@@H](O2)[C@@]1(C)C(=O)O,–,-4.96% (inactive)
C[N+](C)(C)CCO,–,10% (inactive)
O=C(O)[C@H]1[C@H](C(=O)O)[C@H]2CC[C@@H]1O2,–,-5.34% (inactive)
CN1C(=O)C(C2c3ccccc3C(=O)N2Cc2ccc([N+](=O)[O-])cc2)C(=O)N(C)C1=O (stereo not given),–,-20.1% [at 11.4 µM] (inactive)
N[C@@H](Cn1ccc(=O)n(Cc2ccc(C(=O)O)cc2)c1=O)C(=O)O,–,-7.16% (inactive)
CCOP(=O)(CN(CC)CCNP(=O)(OCC)OCC)OCC,–,10.5% [at 2.29 µM] (inactive)
c1cc(C2N3CCCN2CC3)ccn1 (stereo not given),–,-11.6% [at 11.4 µM] (inactive)
O=C(Nc1cccc(F)c1)N1CC2(CCNCC2)C1,–,-2.67% (inactive)
C[C@H](Br)C(=O)c1ccc2cc(Br)c3ccccc3c2c1,–,-23.5% [at 11.4 µM] (inactive)
Clc1cnc(Oc2ccc(Oc3ncc(Cl)cc3Cl)cc2)c(Cl)c1,–,-3.91% (inactive)
CC(=O)NBr,–,-3.28% (inactive)
CC[C@@H]1CN2CCc3cc(OC)c(OC)cc3[C@H]2C[C@@H]1C[C@@H]1NCCc2cc(O)c(OC)cc21,–,inactive
COC(=O)N1CCC2(CCCN(C)C2)CC1,–,-17.8% (inactive)
CC(C)(C)NC[C@H](O)c1ccccc1Cl,–,inactive
c1ccc(N2CC3(CCNCC3)C2)cc1,–,-19% (inactive)
CC[C@@H](CO)NC(=O)[C@H]1C=C2c3cccc4c3c(cn4C)C[C@H]2N(C)C1,–,-23.2% (inactive)
O=C1CN=C(c2cccs2)c2c(sc3c2CCCC3)N1,15.8 µM (active),–
CCN1C[C@]2(COC(=O)c3ccccc3N3C(=O)C[C@H](C)C3=O)CC[C@H](OC)[C@@]34[C@@H]5C[C@H]6[C@H](OC)[C@H]5[C@](O)(C[C@@H]6OC)[C@@](O)([C@@H](OC)[C@@H]23)[C@@H]14,–,-19.7% (inactive)
O=C(N/N=C(\c1ccccc1)c1cccnc1)C(O)(c1ccccc1)c1ccccc1,7.94 µM (active),–
O=C(c1ccc(-c2nnc(Nc3ccccc3)c3ccccc23)cc1)N1C[C@H]2C[C@H](C1)c1cccc(=O)n1C2,31.6 µM (active),–
N=C1c2ccccc2CN1NC(=O)c1ccc(Cl)cc1,–,-1.51% (inactive)
CC(=O)O[C@@H]1CN2CCC1CC2,–,-14.7% (inactive)
CCN1CCN(c2ccc(NC(=O)C(C)C)cc2Cl)CC1,–,2.04% (inactive)
O=P(O)(O)CCP(=O)(O)O,–,6.5% [at 11.4 µM] (inactive)
c1ccc2c(c1)Sc1ccccc1N2C[C@H]1CN2CCC1CC2,–,-6.51% [at 11.4 µM] (inactive)
O=C(Oc1ccc(S(=O)(=O)F)cc1F)c1ccccc1Cl,–,-5.64% [at 11.4 µM] (inactive)
CCCCCCCCCC[Si](C)(C)CCC(=O)N[C@@H](Cc1ccc(C)cc1)c1ccccc1,–,-12.4% (inactive)

SMILES,AC50,"activity, negative = inhibition"
C[C@@]12CC[C@H](O)C[C@@H]1CC[C@@H]1[C@@H]2CC[C@@]2(C)[C@@H](C3=CC(=O)OC3)[C@H](O)C[C@]12O,–,-21.4% [at 11.4 µM] (inactive)
Cc1cccc(NC(=S)NC2CC3CCCC(C2)N3Cc2cccs2)c1 (stereo not given),–,-1.32% [at 2.29 µM] (inactive)
C[C@H]1CC[C@@]2(NC1)O[C@@H]1C[C@H]3[C@@H]4CC[C@@H]5C[C@@H](O)CC[C@@]5(C)[C@@H]4CC[C@]3(C)[C@@H]1[C@@H]2C,–,-6.73% [at 25.6 µM] (inactive)
CCCN1CCC[C@H](c2cccc(O)c2)C1,–,inactive
CO[C@H]1[C@H](O)[C@H](O[C@@H]2[C@H](Oc3cccc4c(O)c5c(=O)oc6ccc(C)c7c(=O)oc(c34)c5c67)O[C@@H](C)[C@H](O)[C@H]2O)O[C@@H](C)[C@@H]1O,–,-7.43% [at 11.4 µM] (inactive)
O=C(Oc1ccccc1)N1CCC2(CCCN(Cc3nccs3)C2)CC1,12.6 µM (active),–
Nc1ccccc1O.O.O=C(O)[C@H]1[O][Sb][O][C@H]1C(=O)O,–,-6.7% [at 11.4 µM] (inactive)
O=C(Nc1ccc(Cl)cc1C(=O)c1ccccc1Cl)c1ccco1,–,-25.6% (inactive)
Cc1ccc(NC(=[OH+])c2cc3ccccc3cc2O)c(C)c1.Cc1ccc(NC(=[OH+])c2cc3ccccc3cc2O)c(C)c1.[Ni],–,-23% [at 11.4 µM] (inactive)
CC[C@H]1CN2CC[C@@H]1C[C@H]2[C@@H](O)c1ccnc2ccc(OC)cc12,–,8.8% [at 25.6 µM] (inactive)
CS(=O)(=O)O[C@H]1CN2CCC1CC2,–,-6.57% [at 11.4 µM] (inactive)
CS(=O)(=O)Nc1ccc(Cc2noc(-c3ccc4[nH]cc(CCN)c4c3)n2)cc1,15.8 µM (active),–
CN1C(=O)C(=Cc2ccc(N3CCCCCC3)o2)C(=O)N(C)C1=S,3.98 µM (active),–
CN(C)[C@@H]1C(=O)C(C(N)=O)=C(O)[C@]2(O)C(=O)C3=C(O)c4c(O)cccc4[C@](C)(O)[C@H]3C[C@@H]12,–,-3.93% [at 11.4 µM] (inactive)
Cc1sc2ccccc2c1CC1=NCCN1,–,inactive
O=C(O)CC[N+](=O)[O-],–,-3.73% (inactive)
NS(=O)(=O)c1ccc(-c2ccc([As](=O)(O)O)cc2)cc1,–,-4.52% [at 11.4 µM] (inactive)
CCCc1cc2c(n1Cc1ccc(C)cc1)C(C)C1CN(C(=O)c3ccccc3)C(C)(C(=O)OC)C21 (stereo not given),3.16 µM (active),–
CCCN1CC[C@@H]2c3cc(O)ccc3CC[C@H]21,–,-8.01% (inactive)
CN1C2CCC1CC(OC(=O)c1ccc(Cl)cc1)C2 (stereo not given),–,0.0365% (inactive)
O=C1CC[C@]2(O)[C@H]3Cc4ccc(O)c5c4[C@@]2(CCN3CC2CC2)[C@@H]1O5,–,-5.91% [at 25.6 µM] (inactive)
NC(N)=NCCN=C(N)N,–,0.983% [at 11.4 µM] (inactive)
CC(C)[N+](C)(CCC(C(N)=O)(c1ccccc1)c1ccccc1)C(C)C,–,-24.2% [at 25.6 µM] (inactive)
Oc1cccc2cccnc12,–,-3.42% [at 11.4 µM] (inactive)
O=[N+]([O-])c1ccc(S(=O)(=O)Cc2ccccc2)c([N+](=O)[O-])c1,0.316 µM (active),–
CC(NCc1ccc(Cl)cc1)C(O)c1ccccc1 (stereo not given),–,-27% (inactive)
CCCCN1C(=O)C(C2c3ccccc3C(=O)N2Cc2ccccc2)C(=O)NC1=S (stereo not given),2.51 µM (active),–
